# Measured values published in PubChem BioAssay.
# Tested on: Wnt5a (protein binding on small-molecule microarray)
# Test: Wnt5a binders on small-molecule microarray, primary screen, biophysical, 635/667 nm fluorescence (AID 1142);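 note: fluorescence read at 667 nm with signal to noise per printed feature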
# Conditions: 635 nm fluorescence, higher = more signal
row,Compound,composite z-score
1,C=CCC(OC(C)=O)[C@@H]1[C@@H](N(Cc2cc3ccccc3o2)C(=O)c2ccc(-c3ccccc3)cc2)c2cc(OCCCO)ccc2N1C(=O)Cc1ccc(OC)cc1 (some centres undefined),-0.138
2,COCC(=C=CC[C@@H](O)c1ccc(OCCO)cc1)CCO,0.0576
3,CC(C)(C)OC(=O)CC[C@]12N=C(c3ccc(OCCCO)cc3)O[C@H]1c1ccccc1N(Cc1ccccc1)C2=O,0.154
4,O=C1OCCC/C=C\[C@H]2OC34C=CCN(c5ccc6ccccc6c5)C(=O)[C@H]3N(CCCO)C(=O)[C@@H]4C12 (some centres undefined),-0.482
5,C=C/C=C/[C@@H]1C(=C)CN([C@@H](Cc2ccccc2)C(=O)OC)[C@H]1[C@@H](O)Cc1ccccc1,-0.0425
6,O=C1NC(=O)C2C1C=CC(C(O)c1ccccn1)N2Nc1ccc(Cl)cc1Cl (centres undefined),0.0314
7,CC(C)C[C@@H]1NC(=O)CNC(=O)[C@@]23C(=O)N[C@@H](Cc4ccccc4)C2[C@H](C)[C@@]2(C)O[C@H]2C3/C=C/C/C=C\CNC1=O (some centres undefined),0.184
8,CCOC(=O)C1=C[C@@H](c2ccccc2)N(S(=O)(=O)c2ccc(C)cc2)[C@H]1c1ccccc1,0.202
9,[N-]=[N+]=NCc1ccccc1C[C@]1(C(=O)N2CCOCC2)COC(c2ccc(OCCCO)cc2)=N1,0.0879
10,COCCOC(=O)N1C(=O)[C@@]2(c3cc(C#Cc4ccc(OC)cc4)ccc31)[C@H](C(=O)NC[C@H](O)c1ccccc1)[C@H]1C(=O)O[C@H](c3ccccc3)[C@H](c3ccccc3)N1[C@@H]2c1ccc(OCCO)cc1,0.76
11,COCCOC(=O)N1C(=O)[C@@]2(c3cc(C#CCC(C(=O)OC)C(=O)OC)ccc31)[C@H](c1ccc(OCCO)cc1)N1[C@H](c3ccccc3)[C@H](c3ccccc3)OC(=O)[C@H]1[C@@H]2C(=O)Nc1nc2ccccc2s1,0.0015
12,COCCOC(=O)N1C(=O)[C@@]2(c3cc(C#CCNC(N)=O)ccc31)[C@H](c1ccc(O)cc1)N1[C@H](c3ccccc3)[C@H](c3ccccc3)OC(=O)[C@H]1[C@@H]2C(=O)N1CCN(c2ncccn2)CC1,0.0474
13,COc1cc(C(O)C2C=CC3C(=O)N(Cc4ccccc4)C(=O)C3N2n2cnnc2)cc(OC)c1OC (centres undefined),0.388
14,CCCCC=C[C@@H](NC(=O)c1ccccc1)c1ccccc1,-0.275
15,COc1ccc([Si](C)(C)[C@@H]2[C@@H](CC(=O)N3Cc4ccccc4C[C@H]3CO)O[C@]3(C(=O)N(c4ccccc4)c4ccccc43)[C@H]2C)cc1,0.6
16,CCOC(=O)C1=CCC(c2ccccc2)N(S(=O)(=O)c2ccc([N+](=O)[O-])cc2)C1 (centres undefined),-0.206
17,[N-]=[N+]=NCc1ccccc1[C@@H]1OC(c2ccc(OCCCO)cc2)=N[C@]1(Cc1ccccc1N=[N+]=[N-])C(=O)N1CCCCC1,0.0032
18,C=CCN1C(=O)[C@]2(O[C@H](CCO)[C@@H]([Si](C)(C)c3ccc(OC)cc3)[C@@H]2C)c2cc(N3C(=O)COc4ccccc43)ccc21,0.01
19,COCCCNC(=O)[C@@]1(c2ccc([N+](=O)[O-])cc2)CC(=O)N(CC23CC4CC(CC(C4)C2)C3)[C@@H]1c1ccc(CO)cc1I,0.582
20,CC(C)OC(=O)CC(=O)CC(O)c1ccc([N+](=O)[O-])cc1 (centres undefined),0.0008
21,CCOC(=O)C1=CCC(c2ccco2)N(S(=O)(=O)c2ccc(C)cc2)C1 (centres undefined),0.45
22,[N-]=[N+]=Nc1ccccc1[C@@H]1OC(c2ccc(OCCCO)cc2)=N[C@]1(Cc1ccccc1)C(=O)NCc1ccccc1,0.792
23,[N-]=[N+]=NCc1ccccc1C[C@@]1(C(=O)N2CCCCC2)N=C(c2ccc(OCCCO)cc2)O[C@@H]1c1ccccc1CN=[N+]=[N-],0.599
24,O=C1C2C=CC(C(O)c3ccc(I)cc3)N(Nc3ccccc3)C2C(=O)N1c1ccccc1 (centres undefined),0.478
25,CC(C)C(=C=CC[C@@H](O)c1cccc(OCCO)c1)C[C@@H](O)c1ccccn1,0.189
26,COC(=O)[C@@]1(Cc2ccccc2CN=[N+]=[N-])N=C(c2ccc(OCCCO)cc2)O[C@H]1c1ccccc1,0.337
27,CCOC(=O)C[C@H]1[C@H](OC(=O)c2cc3ccccc3oc2=O)[C@@H](NC(=O)c2ccc3ccccc3c2)c2cc(OCCCO)ccc2N1C(=O)Cc1ccc(OC)cc1,0.174
28,COC(=O)[C@@]1(Cc2ccc(OC)cc2)[C@H]2c3cc(C(=O)N4CCCC4)n(Cc4cc(C)n(C)n4)c3C[C@H]2CN1C(=O)c1ccccc1,0.973
29,C=C(CCCC)C(=O)CC[C@H](OC(C)=O)c1ccc(OCCO)cc1,-0.624
